# According to the supplement of paper PMC6607015:
# Counter-ions that a name gives are not always drawn.
# Legend:
# Details in all cases: compound concentration in added solution (µM; 5 µl added to 20 µl cells): 10; 18 h
# [1] = system: A431; test: LBPA endosome anti-LBPA integrated intensity (sum per cell), Z-score; higher = more LBPA staining
# In short: (§1)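 Reported values are Z-scores from AcuityXpress normalisation of per-cell integrated LBPA or filipin staining. HeLa MZ or A431 cells (3,500/well in 20 µl) were seeded onto 5 µl of 10 µM compound solution in duplicate 384-well plates, incubated 18 h, fixed in 4% PFA, stained and imaged at 20×. MetaXpress segmentation measured the intensity over the whole cell or within LBPA endosomes.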
# [2] = system: HeLa MZ; test: as above
# In short: as §1
# [3] = system: A431; test: whole-cell filipin (free cholesterol) integrated intensity, Z-score; higher = more cholesterol staining
# In short: as §1
# [4] = system: HeLa MZ; test: as above
# In short: as §1
# [5] = system: A431; test: filipin (cholesterol) integrated intensity within LBPA endosomes, Z-score; higher = more cholesterol in LBPA endosomes
# In short: as §1
# [6] = system: HeLa MZ; test: as above
# In short: as §1
SMILES,LBPA endosome anti-LBPA integrated intensity (z-score) [1],LBPA endosome anti-LBPA integrated intensity (z-score) [2],whole-cell filipin (z-score) [3],whole-cell filipin (z-score) [4],filipin (z-score) [5],filipin (z-score) [6]
CCN(CC)CCOC(=O)C(c1ccccc1)c1ccccc1 [Adiphenine hydrochloride],-0.67,-1.15,-1.14,-0.931,-0.574,-0.637
CCN(CCCc1ccccc1)CCCc1ccccc1 [Alverine citrate salt],2.06,1.56,1.13,-0.0321,1.44,0.403
OC(CCN1CCCC1)(c1ccccc1)C1CCCCC1 (centres undefined) [Procyclidine hydrochloride],-0.0883,0.3,0.506,0.736,0.0344,0.437
Cc1ccc(/C(=C\CN2CCCC2)c2ccccn2)cc1 [Triprolidine hydrochloride],-0.168,0.494,-0.873,-0.689,-0.378,-0.0781
CCCc1nc2c(C)cc(-c3nc4ccccc4n3C)cc2n1Cc1ccc(-c2ccccc2C(=O)O)cc1 [Telmisartan],-0.132,0.924,0.0869,0.281,-0.34,-0.264
COc1cc(OC)c(C(=O)CCCN2CCCC2)c(OC)c1 [Buflomedil hydrochloride],-0.502,0.473,-0.535,-0.534,-0.503,-0.263
N=C(N=C(N)N)N1CCOCC1 [Moroxidine hydrochloride],-0.598,-1.32,-1.06,-0.892,-0.527,-0.669
c1ccc(C2CN3CCSC3=N2)cc1 (centres undefined) [Tetramisole hydrochloride],-0.644,0.538,-0.603,-0.217,-0.702,-0.156
CC1(C)O[C@@H]2[C@@H](CO[C@@]3(COS(N)(=O)=O)OC(C)(C)O[C@@H]23)O1 [Topiramate],-0.482,-0.13,-0.0917,-0.317,-0.419,-0.514
COc1ccc(-c2cc(=O)c3c(O)cc(O[C@@H]4O[C@H](CO[C@@H]5O[C@@H](C)[C@H](O)[C@@H](O)[C@H]5O)[C@@H](O)[C@H](O)[C@H]4O)cc3o2)cc1O [Diosmin],-0.501,-0.4,-0.678,-0.378,-0.518,-0.715
OCCN1CCN(CCCN2c3ccccc3Sc3ccc(Cl)cc32)CC1 [Perphenazine],3.24,0.966,-0.472,-0.434,2.14,2.73
CC(=O)O[C@]1(C(C)=O)CC[C@H]2[C@@H]3C=C(C)C4=CC(=O)CC[C@@H]4[C@H]3CC[C@@]21C [Nomegestrol acetate],0.292,0.691,1.29,1.28,0.654,0.778
CC(=O)S[C@@H]1CC2=CC(=O)CC[C@]2(C)[C@H]2CC[C@@]3(C)[C@@H](CC[C@@]34CCC(=O)O4)[C@H]12 [Spironolactone],-0.583,-0.535,-0.744,-0.849,-0.526,-0.689
CCC1(c2ccccc2)C(=O)NCNC1=O [Primidone],-0.559,-0.0866,-0.586,-0.472,-0.509,-0.574
CCCCC(CC)CN1CN(CC(CC)CCCC)CC(C)(N)C1 (centres undefined) [Hexetidine],0.287,-1.15,1.01,-0.0808,0.351,-0.116
CCN1CCC[C@H]1CNC(=O)c1c(OC)ccc(Br)c1OC [Remoxipride Hydrochloride],-0.395,0.278,-0.41,-0.384,-0.372,-0.266
O=C1CCc2cc(OCCCCc3nnnn3C3CCCCC3)ccc2N1 [Cilostazol],-0.386,-0.0616,-0.68,-0.703,-0.49,-0.5
COc1c(N2C[C@@H]3CCCN[C@@H]3C2)c(F)cc2c(=O)c(C(=O)O)cn(C3CC3)c12 [Moxifloxacin],-0.595,-1.37,-0.138,-0.0544,-0.469,-0.207
Cn1c([N+](=O)[O-])cnc1COC(N)=O [Ronidazole],-0.617,-0.899,-0.075,-0.4,-0.579,-0.485
COc1ccccc1OCC(O)CN1CCN(CC(=O)Nc2c(C)cccc2C)CC1 (centres undefined) [Ranolazine],-0.238,1.53,-0.112,-0.533,-0.352,-0.221
C[C@@H]1[C@H](O)[C@@H](C)/C=C/C=C/C=C/C=C/C=C/C=C/C=C/[C@H](O[C@@H]2O[C@H](C)[C@@H](O)[C@H](N)[C@@H]2O)C[C@@H]2O[C@](O)(C[C@@H](O)C[C@@H](O)[C@H](O)CC[C@@H](O)C[C@@H](O)CC(=O)O[C@H]1C)C[C@H](O)[C@H]2C(=O)O [Amphotericin B],0.731,-0.696,-0.156,0.222,0.0841,-0.26
CC(C)NCC(O)c1ccc2ccccc2c1 (centres undefined) [Pronethalol hydrochloride],0.244,-0.115,0.379,0.0476,-0.072,-0.11
NC(=O)c1ccc[n+]([C@@H]2O[C@H](COP(=O)([O-])OP(=O)(O)OC[C@H]3O[C@@H](n4cnc5c(N)ncnc54)[C@H](O)[C@@H]3O)[C@@H](O)[C@H]2O)c1 [Nadide],-0.373,-0.766,-0.714,-0.46,-0.413,-0.768
COC(=O)CCc1ccc(OCC(O)CNC(C)C)cc1 (centres undefined) [Esmolol hydrochloride],-0.258,-0.524,-0.179,0.319,-0.36,-0.273
